A number with no mark means an inactive call.
Tested on: MCF10A
Experiment: perturbation Mahalanobis distance of morphological profile vs DMSO controls (Mahalanobis distance (SD units)); higher = stronger morphological change, active = 7 or more
Conditions: 72 h
Method: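 MCF10A cells were seeded onto drugs dispensed acoustically into 384-well plates, using one dose per drug chosen from its human peak plasma concentration, and incubated for 72 h at 37 °C. Cells were stained for DNA, tubulin and mitochondria and imaged; 78 CellProfiler features were extracted, plate-normalised and compared with DMSO wells.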

[1] = screen batch: Batch1_Mahalanobis_Distance
[2] = screen batch: Batch2_Mahalanobis_Distance

Row | Compound | perturbation Mahalanobis distance [1] | perturbation Mahalanobis distance [2]
1 | CCc1c2c(nc3ccc(OC(=O)N4CCC(N5CCCCC5)CC4)cc13)-c1cc3c(c(=O)n1C2)COC(=O)[C@]3(O)CC [Irinotecan] (16.8 µM) | 11.9 (active) | 16.6 (active)
2 | COc1ccc(C[C@@H]2c3cc(OC)c(OC)cc3CC[N@+]2(C)CCC(=O)OCCCCCOC(=O)CC[N@@+]2(C)CCc3cc(OC)c(OC)cc3[C@H]2Cc2ccc(OC)c(OC)c2)cc1OC [Cisatracurium Besylate] (18.1 µM) | 5.34 | 4.5
3 | O=C1CC2(CCCC2)CC(=O)N1CCCCN1CCN(c2ncccn2)CC1 [Buspirone] (0.05 µM) | 1.84 | 3.36
4 | Cc1nc2n(c(=O)c1CCN1CCC(c3noc4cc(F)ccc34)CC1)CCCC2 [Risperidone] (73 µM) | 2.9 | 2.4
5 | C#C[C@]1(O)CC[C@H]2[C@@H]3CCc4cc(O)ccc4[C@H]3CC[C@@]21C [Ethinyl Estradiol] (23 µM) | 5.9 | 3.63
6 | CC[C@H]1OC(=O)[C@H](C)[C@@H](O[C@H]2C[C@@](C)(OC)[C@@H](O)[C@H](C)O2)[C@H](C)[C@@H](O[C@@H]2O[C@H](C)C[C@H](N(C)C)[C@H]2O)[C@](C)(O)C[C@@H](C)CN(C)[C@H](C)[C@@H](O)[C@]1(C)O [Azithromycin] (6.7 µM) | 3.29 | 4.74
7 | NC12CC3CC(CC(C3)C1)C2 [Amantadine] (19.85 µM) | 2.66 | 3.87

— the supplement of paper PMC6853941
